Reference: the supplement of paper PMC12645437, “Orthogonal IMiD-Degron Pairs Induce Selective Protein Degradation in Cells” (ACS Chemical Biology, 2025)
In all, about 8,300 sequences were measured (“log2 fold change of degron read counts, EGFP-low vs EGFP+ sorted cells (limma voom), compound-induced degradation”: median about -1.1, highest 2% from about 3.2 on). The full list was thinned out, with the highest values kept by preference.

T1: CRBN, Q96SW2
T1 chain: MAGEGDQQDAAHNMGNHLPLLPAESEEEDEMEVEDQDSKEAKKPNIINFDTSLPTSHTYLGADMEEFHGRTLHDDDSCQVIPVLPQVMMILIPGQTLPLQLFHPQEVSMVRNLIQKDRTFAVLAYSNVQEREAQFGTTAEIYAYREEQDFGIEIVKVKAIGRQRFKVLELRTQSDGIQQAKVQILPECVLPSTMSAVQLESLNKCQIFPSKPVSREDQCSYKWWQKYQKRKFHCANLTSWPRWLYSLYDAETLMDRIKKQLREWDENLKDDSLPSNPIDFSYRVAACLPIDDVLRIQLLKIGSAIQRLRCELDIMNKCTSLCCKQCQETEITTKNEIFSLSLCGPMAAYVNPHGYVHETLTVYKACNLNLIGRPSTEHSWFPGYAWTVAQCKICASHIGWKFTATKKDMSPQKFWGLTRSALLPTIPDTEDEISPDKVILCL

B1: 46L_47F_49N_50Q_52G_53F_54Y_55C_67L_, Q9UKT9 (peptide)
chain: LFCNQCGFYCTQKGNLLRHIKL
B2: 46F_47N_49P_50I_52G_53A_54R_55F_67L_, Q9UKT9 (peptide)
chain: FNCPICGARFTQKGNLLRHIKL
B3: 46F_47G_49P_50I_52G_53A_54R_55F_67L_, Q9UKT9 (peptide)
chain: FGCPICGARFTQKGNLLRHIKL
B4: 46F_47E_49P_50I_52G_53A_54R_55F_67L_, Q9UKT9 (peptide)
chain: FECPICGARFTQKGNLLRHIKL
B5: 46F_47Q_49P_50I_52G_53A_54L_55F_67L_, Q9UKT9 (peptide)
chain: FQCPICGALFTQKGNLLRHIKL
B6: 46F_47L_49P_50I_52G_53A_54R_55F_67L_, Q9UKT9 (peptide)
chain: FLCPICGARFTQKGNLLRHIKL
B7: 46F_47V_49P_50I_52G_53A_54L_55F_67L_, Q9UKT9 (peptide)
chain: FVCPICGALFTQKGNLLRHIKL
B8: 46F_47V_49P_50I_52G_53A_54R_55F_67L_, Q9UKT9 (peptide)
chain: FVCPICGARFTQKGNLLRHIKL
B9: 46F_47S_49P_50I_52G_53A_54R_55F_67L_, Q9UKT9 (peptide)
chain: FSCPICGARFTQKGNLLRHIKL
B10: 46F_47Y_49P_50I_52G_53A_54R_55F_67L_, Q9UKT9 (peptide)
chain: FYCPICGARFTQKGNLLRHIKL
B11: 46F_47R_49P_50I_52G_53A_54R_55F_67L_, Q9UKT9 (peptide)
chain: FRCPICGARFTQKGNLLRHIKL
B12: 46F_47W_49P_50I_52G_53A_54R_55F_67L_, Q9UKT9 (peptide)
chain: FWCPICGARFTQKGNLLRHIKL
B13: 46F_47S_49P_50I_52G_53A_54L_55F_67L_, Q9UKT9 (peptide)
chain: FSCPICGALFTQKGNLLRHIKL
B14: 46F_47W_49N_50Q_52G_53R_54Q_55F_67L_, Q9UKT9 (peptide)
chain: FWCNQCGRQFTQKGNLLRHIKL
B15: 46F_47A_49E_50I_52G_53R_54N_55F_67L_, Q9UKT9 (peptide)
chain: FACEICGRNFTQKGNLLRHIKL
B16: 46F_47I_49N_50V_52G_53A_54L_55F_67L_, Q9UKT9 (peptide)
chain: FICNVCGALFTQKGNLLRHIKL
B17: 46F_47V_49D_50I_52G_53A_54L_55F_67L_, Q9UKT9 (peptide)
chain: FVCDICGALFTQKGNLLRHIKL
B18: 46F_47C_49P_50I_52G_53R_54F_55F_67L_, Q9UKT9 (peptide)
chain: FCCPICGRFFTQKGNLLRHIKL
B19: 46F_47G_49P_50I_52G_53H_54E_55F_67L_, Q9UKT9 (peptide)
chain: FGCPICGHEFTQKGNLLRHIKL
B20: 46F_47W_49N_50Q_52G_53H_54T_55F_67L_, Q9UKT9 (peptide)
chain: FWCNQCGHTFTQKGNLLRHIKL
B21: 46F_47Y_49E_50Q_52G_53A_54M_55F_67L_, Q9UKT9 (peptide)
chain: FYCEQCGAMFTQKGNLLRHIKL
B22: 46F_47I_49P_50I_52G_53A_54R_55F_67L_, Q9UKT9 (peptide)
chain: FICPICGARFTQKGNLLRHIKL
B23: 46F_47K_49P_50I_52G_53A_54R_55F_67L_, Q9UKT9 (peptide)
chain: FKCPICGARFTQKGNLLRHIKL
B24: 46F_47C_49P_50I_52G_53A_54R_55F_67L_, Q9UKT9 (peptide)
chain: FCCPICGARFTQKGNLLRHIKL
B25: 46F_47A_49P_50I_52G_53A_54R_55F_67L_, Q9UKT9 (peptide)
chain: FACPICGARFTQKGNLLRHIKL
B26: 46F_47F_49P_50I_52G_53A_54R_55F_67L_, Q9UKT9 (peptide)
chain: FFCPICGARFTQKGNLLRHIKL
B27: 46F_47T_49P_50I_52G_53A_54R_55F_67L_, Q9UKT9 (peptide)
chain: FTCPICGARFTQKGNLLRHIKL
B28: 46F_47D_49P_50I_52G_53A_54R_55F_67L_, Q9UKT9 (peptide)
chain: FDCPICGARFTQKGNLLRHIKL
B29: 46F_47M_49P_50I_52G_53A_54R_55F_67L_, Q9UKT9 (peptide)
chain: FMCPICGARFTQKGNLLRHIKL
B30: 46F_47Q_49P_50I_52G_53A_54R_55F_67L_, Q9UKT9 (peptide)
chain: FQCPICGARFTQKGNLLRHIKL
B31: 46F_47H_49P_50I_52G_53A_54R_55F_67L_, Q9UKT9 (peptide)
chain: FHCPICGARFTQKGNLLRHIKL

Molecular target: T1, CRBN, Q96SW2
Assay: log2 fold change of degron read counts, EGFP-low vs EGFP+ sorted cells (limma voom), compound-induced degradation; higher = more compound-induced degradation of the degron-EGFP fusion; degrons are variants of IKZF1/3 zinc finger 2; compound dose not given here
Details: Jurkat, 18 h
[1] = compound: compound 19 (5-tert-butyl-thalidomide)
[2] = compound: compound 22 (5-morpholino-thalidomide)
[3] = compound: compound 33 (diphenyl IMiD analogue)
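Note: pooled lentiviral library of zinc finger degron-EGFP fusions in mCherry-positive Jurkat cells, FACS-sorted after compound exposure, with degron abundance counted by next-generation sequencing.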

Sequence	log2 fold change of degron read counts [1]	log2 fold change of degron read counts [2]	log2 fold change of degron read counts [3]	log2 fold change of degron read counts (compound: thalidomide)
B1	-0.734	-0.67	-0.837	-0.422
B2	2.1	1.39	-0.35	0.971
B3	3.39	2.28	0.0226	1.05
B4	0.918	-0.107	1.75	3.37
B5	-1.04	1.75	1.86	3.37
B6	0.407	-0.333	0.469	1.92
B7	-0.961	0.498	1.25	1.5
B8	0.924	2.47	0.874	2.71
B9	2.63	2.4	0.555	1.65
B10	2.38	2.5	0.405	-0.0683
B11	-0.853	-0.665	-0.334	0.377
B12	2.78	3.66	1.23	1.15
B13	0.486	-0.0754	2.59	0.134
B14	-1.77	-1.3	-1.46	-1.87
B15	-0.441	-1.8	-2.25	-1.66
B16	-2.12	-1.66	0.0338	-0.727

Sequence	log2 fold change of degron read counts [1]	log2 fold change of degron read counts [2]	log2 fold change of degron read counts [3]	log2 fold change of degron read counts (compound: thalidomide)
B17	-1.73	-0.858	-0.0343	-0.433
B18	-0.555	-0.77	0.987	-0.278
B19	-1.93	-2.76	-2.07	-2.26
B20	-1.74	-2.28	-2.22	-1.67
B21	0.643	1.04	0.255	-1.7
B22	0.0922	2.32	1.27	2.63
B23	-2.04	-2.6	-2.42	-1.57
B24	2.53	2.75	1.8	2.55
B25	3.72	2.53	-0.174	1.31
B26	3.13	3.35	1.51	1.26
B27	1.24	2.95	1.72	3
B28	3.35	1.87	1.6	2.76
B29	-0.0501	0.185	1.05	1.11
B30	-0.209	2.05	1.18	3.55
B31	2.37	2.5	0.881	0.851
